High-throughput results deposited in PubChem by National Center for Advancing Translational Sciences (NCATS).
Pf Dd2 inh = inhibitors of Plasmodium falciparum Dd2 growth. P. falciparum Dd2 growth, SYBR Green, 72 h. Potency, µM (top dose mostly 28.9 µM), inactives show at the top dose activity, negative = inhibition, hits mostly inhibitors. actives 4.3% (n = 120,000). AID 1347417; active means well fitted inhibition curve with a large enough effect;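 further: plate controls were DMSO vehicle for no effect and reference drug for full effect; nearly all actives have a fitted effect of over 65% in size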
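Infected erythrocytes (Dd2, 0.3% parasitemia, 2.5% hematocrit final) are added to compound in RPMI-1640/Albumax II medium, grown 72 h at 37C in low oxygen, then lysed with saponin/Triton-X containing SYBR Green and read by fluorescence.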
Numbers without * were called inactive; i = inactive; [ ] = remark or other dose. Shown is part of a subset that was picked to be rich in hits. Potency means the concentration at half of the fitted maximal effect.

SMILES | Pf Dd2 inh
Cc1ccccc1NS(=O)(=O)C1CCS(=O)(=O)C1 (stereo not given) | 0.2%
Cc1cnc(-c2cccnc2)n1C1CCCN(C(=O)c2cccn2C)C1 (stereo not given) | -6.8%
COc1ccc(Cl)cc1C(=O)N1CCC2(CC1)NC(=O)N(c1cccc(F)c1)N2 | 10µM*
CCOC(=O)c1ccc(NC(=O)CC2Nc3cccc4cccc(c34)NC2=O)cc1 (stereo not given) | 10µM*
COCCn1cnc2ccc(OCc3ccc(Cl)cc3)nc2c1=O | 11.2µM*
COCCN1C(=O)c2ccccc2C(C(=O)NCc2ccco2)C12CCCCC2 (stereo not given) | 0.0%
CC(C)(C(=O)N1C[C@H](C2CC2)[C@@H](N)C1)c1ccccc1 | 6.31µM*
N#Cc1ccccc1S(=O)(=O)N[C@H]1CO[C@H]2[C@@H]1OC[C@H]2OC(=O)Nc1ccc(Oc2ccccc2)cc1 | i
CN(C)C(=O)N1CCCC(CCc2ccccc2C(F)(F)F)C1 (stereo not given) | -23.9%
C[C@H](O)c1onc(-c2ccc(Cl)cc2)c1C(=O)NC1CC1 | -13.8%[44.1 µM]
O=C(O)CCC(=O)N1CCC2(Cc3ccccc3N(C(=O)C3CCCC3)C2)C1 (stereo not given) | 21.5%
O=C(Nc1ccccc1)c1cnc2n1CCN(CC1CCCC1)CC2 | 0.6%[44.1 µM]
CC(=O)N1CCc2c(sc3c2c(=O)n(-c2ccc(F)cc2)c(=O)n3Cc2cc(C)ccc2C)C1 | -0.8%
COc1ccc(CNC(=O)C2CCN(Cc3nc(-c4ccc(Cl)cc4)oc3C)CC2)cc1 | 24.4%
COc1cc(CN2C[C@@H](CO)[C@H](NC(=O)c3ccccc3)C2)ccc1F | 5.62µM*
COCC[C@]1(O)CCN(C(=O)C2CCN(C3CCCC3)CC2)C[C@H]1C | -0.9%
CC(C)n1cnnc1CC1CCCN(S(=O)(=O)c2ccc3c(c2)C(C)(C)C(=O)N3)C1 (stereo not given) | -19.3%
CCOC(=O)c1cc(-c2ccccc2)n(CCC(=O)NCCc2ccc(OC)c(OC)c2)c1C | -8.1%
CN1[C@@H](CCC(=O)N2CCOCC2)CNC(=O)[C@H]2NCC[C@H]21 | -8.0%[44.1 µM]
Clc1ccc2nc(N3CCC(NCCc4cccnc4)CC3)sc2c1 | 11.2µM*
CN1CC(=O)N(C2CCCNC2)Cc2c1ncnc2N1CCN(CC2CCCCC2)CC1 (stereo not given) | -26.7%
Cc1cnc(C2CC2)n1CCN | i
COc1ccc(C(=O)N2CCn3c(nn(-c4ccc(F)cc4F)c3=O)C2)cc1 | 16.4%
O=C(c1ccccc1Br)N1CC(n2cc(COc3ccc(F)cc3)nn2)C1 | 11.2µM*
CS(=O)(=O)N1CCC2(C1)OC(=O)Nc1ccccc12 (stereo not given) | 23.6%[44.1 µM]
SMILES | Pf Dd2 inh
O=C([C@@H]1Cc2nc[nH]c2CN1Cc1ccc(Cl)cc1)N1CCOCC1 | i
Clc1ccccc1C1(c2ccnc(CC3CC3)n2)CCNCC1 | 5.01µM*
CCNC(=O)N1C[C@@H](Oc2ccccc2)C[C@@H]1C(=O)N1CCOCC1 | -1.2%
Cc1ccc(CN2CCCCCCNC(=O)CC2c2ccccc2)s1 (stereo not given) | 8.91µM*
CNC(=O)[C@@H]1CN(C(=O)c2ccc(Cl)cc2)C[C@H]1CO | -7.0%
NC(=O)c1cccc(-c2n[nH]c3c2CC(=O)N(CC2CCOCC2)C3)c1 | 3.8%[44.1 µM]
O=C(Nc1ccc(F)cc1)c1cc(-c2ccc[nH]2)n[nH]1 | i
O=C(c1ccncc1)N1CCC2(CC1)CN(c1ncccn1)CC2CO (stereo not given) | i
CN1CCN(c2cc(=O)c3ccnc(-c4ccc(Cl)cc4)c3o2)CC1 | i
CCCCc1cc(C[C@@H]2C[C@H](NC(=O)C(C)(C)C)C2(C)C)no1 | i
CSc1ccc(CNc2ncncc2-c2nc(-c3ccccc3)no2)cc1 | i
CCN(CC)c1cc(CCC(=O)NCCc2ccccn2)ccn1 | -13.3%
COCCn1c(Cn2ccc3ccccc32)nnc1C1CC(N)C1 (stereo not given) | 0.6%
CC(=O)N1CCC(NC2(Cc3cc(COc4ccccc4)on3)COC2)CC1 | -1.0%[44.1 µM]
CC1CCCN1C(=O)c1cc(-c2cnn(C(C)C)c2)nc2cc(F)ccc12 (stereo not given) | -15.2%
COCCNC(=O)C[C@@H]1C[C@@H](C(C)C)[C@H](CNC(=O)c2cnccn2)C=C1C | 2.2%[44.1 µM]
COc1cccc(C(=O)N2C(C(=O)NCc3ccccc3F)COC23CCC(C)CC3)c1 (stereo not given) | -21.8%
O=C(C1CC1)N1CCn2c(nn(-c3ccncc3)c2=O)C1 | 18.0%[44.1 µM]
Cn1nccc1C(=O)NCC1Cn2cccc2CN1Cc1ccccc1 (stereo not given) | -8.3%
CC(=O)NCCC(=O)N1Cc2ccccc2CC2(CCCN(CC3CCCC3)C2)C1 (stereo not given) | -18.5%
COc1ccc(-c2noc(N3CCC(C(=O)Nc4ccc(F)cc4Cl)CC3)n2)cc1 | 38.0%
CN1CCc2nc(N3CCN(CC4CCCCC4)CC3)sc2C1 | -18.6%
O=C(O)c1ccc2nc(-c3cc4cccc(O)c4oc3=O)[nH]c2c1 | -11.7%
O=C(c1ccccc1Cl)N1CCCN(c2nc3ncccc3o2)CC1 | 6.1%
Cc1ccc(CNC(=O)c2cc3sccc3n2Cc2ccc(Cl)cc2)cc1 | i
SMILES | Pf Dd2 inh
CC(C(=O)NCc1cccnc1N(C)CCc1ccccn1)n1cccc1 (stereo not given) | 6.4%
COc1ccc(C(=O)Nc2ccc3c(N4CCCCC4)ncnc3c2)cc1 | -21.8%
Cc1c(C)n(C)c2ccc(C(=O)NCCCN3CCCCC3)cc12 | i
COC(=O)CN1C(=O)[C@@H]2C[C@@H](O)CN2C2(CN(Cc3cccs3)C2)C1=O | -14.3%[44.1 µM]
CN(C)C(=O)c1ccc(OC2CCN(C(=O)c3c(F)cccc3F)CC2)nc1 | 16.9%
COc1ccccc1C(=O)N1CCC2(CC1)NC(=O)N(c1cccc(F)c1)N2 | i
CCCOC(=O)c1ccc(Nc2c(C(=O)OCC)cnc3c(C)cc(Cl)cc23)cc1 | -23.9%
Cc1ccc(CN2CCC(CNC(=O)Nc3ccc(Cl)cc3)C2)cc1 (stereo not given) | i
O=C(NC1CCN(c2cc(-c3cccs3)[nH]n2)C1)c1ccccc1Br (stereo not given) | i
CN1CC(=O)N(C2CCCNC2)Cc2c1ncnc2N1CCN(Cc2ccccc2)CC1 (stereo not given) | 5.6%
CSCC(=O)N[C@H]1CCN2C(=O)c3cc(-c4cccc(C)c4C)ccc3NC(=O)[C@H]12 | i
CC(C)CCNC(=O)c1ccc(-c2nnc3ccc(NC(=O)C4CCC4)cn23)cc1 | 2.82µM*
COc1ccc(CNC(=O)[C@@H]2Cc3nc[nH]c3CN2Cc2ccc(C(=O)O)cc2)cc1 | 0.6%[44.1 µM]
COc1ccccc1CNC(=O)[C@@H]1Cc2cn(C)c3cccc(c23)[C@H](CC(C)C)N1 | -13.3%[44.1 µM]
O=C1NCN(Cc2ccc(Cl)cc2)C12CCN(Cc1cccc3ccccc13)CC2 | -29.0%
Cc1ccc(F)cc1NC(=O)c1ccc(Cn2nc(N3CCN(c4ccccc4)CC3)ccc2=O)o1 | 11.2µM*
CN1C(=O)CC(C(=O)O)C12CCN(Cc1cnc(CC3CCCC3)[nH]1)CC2 (stereo not given) | 9.9%
Cc1noc(C)c1-c1cc2cc(C(C)C)oc2c(-c2c(C)noc2C)n1 | -20.6%[44.1 µM]
CCOc1ccccc1C(=O)NC1CCN(c2cc(-c3ccc(Cl)cc3)[nH]n2)C1 (stereo not given) | -10.7%
Cn1cnc(C(=O)N2CCC(N3C(=O)C(OCC4CC4)C34CCOCC4)CC2)c1 (stereo not given) | 0.5%
C=CCC(=O)N1CCCC1C(=O)Nc1ccc(-c2cccc(OC)c2)cc1 (stereo not given) | -14.1%
